Whole data set: some 39,000 sequences, median “fluorescence intensity (a.u.)” near 4,300, cut for the highest 2% near 39,000. Shown is part of a subset that was picked to be rich in the highest values.
These sequences were tested against T1, OsSMF1 (Oryza sativa, UniProt Q6ZLB0 1-436) (assay: protein-binding microarray (RPBM); PBS, 2% BSA, 51.3 ng/ul salmon testes DNA, 50 uM zinc acetate, 200 nM TF, 25 C, 1 h; high values mean tight binding). Details: protein: recombinant; tags: N-terminal polyhistidine and DsRed monomer fusion (pET32a); chain copies: 2; label: CyDye5-dUTP incorporated in the synthesized complementary strand; 3' TTTTT single-stranded linker to array surface; dsDNA, one strand shown.
T1 sequence: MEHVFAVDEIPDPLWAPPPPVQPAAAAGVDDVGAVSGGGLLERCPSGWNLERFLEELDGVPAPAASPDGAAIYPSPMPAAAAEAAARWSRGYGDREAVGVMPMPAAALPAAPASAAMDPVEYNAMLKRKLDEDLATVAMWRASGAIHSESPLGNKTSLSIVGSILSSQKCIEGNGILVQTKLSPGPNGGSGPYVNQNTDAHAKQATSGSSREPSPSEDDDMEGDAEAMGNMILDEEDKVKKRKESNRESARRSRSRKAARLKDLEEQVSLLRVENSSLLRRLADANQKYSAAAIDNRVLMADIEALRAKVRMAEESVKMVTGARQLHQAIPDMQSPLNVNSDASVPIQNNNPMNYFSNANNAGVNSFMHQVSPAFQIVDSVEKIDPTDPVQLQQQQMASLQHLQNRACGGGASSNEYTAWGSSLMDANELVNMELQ
Summary of the method: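 Ni–NTA purification followed expression in E. coli BL21-CodonPlus of transcription factors fused N-terminally to a polyhistidine tag and DsRed. At 200 nM in PBS with 2% BSA, salmon testes DNA and 50 µM zinc acetate, the protein was incubated for 1 h at 25 °C with a custom Agilent array that had been primer-extended with Cy5-dUTP and blocked with 2% BSA. After washing, the array was read on an Axon 4000B scanner. The binding signal is per-feature fluorescence intensity in arbitrary units.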

In order of falling binding signal:
1. CTCTTTTCCCCATCTCACATACTGTGCCTTGCCTCCATAACGGAGTCACCTAGTGCAG  65200 fluorescence intensity (a.u.)
2. AATTACCACCCTAACTCAATTAGAAGCGGTTTTCAGCCTACGGAGTCACCTAGTGCAG  52400 fluorescence intensity (a.u.)
3. CAAATGTCGATTTGGTTGTGGACATGTCAATGCCGATCAACGGAGTCACCTAGTGCAG  50200 fluorescence intensity (a.u.)
4. AAATTATGTCATTTTGATCAACAGTTGGTACAGTAGTACACGGAGTCACCTAGTGCAG  48000 fluorescence intensity (a.u.)
5. TCGTGGGAATGGCTGAGGATTAGGGCGCCACGTCATCGTTCGGAGTCACCTAGTGCAG  45600 fluorescence intensity (a.u.)
6. AATAAATAGGCCTGACGTGAGGCCCACTCGCCACGTCAGCCGGAGTCACCTAGTGCAG  44900 fluorescence intensity (a.u.)
7. GAGAAGAAGGCCACCTCACCACTAAAGGAGGAGGAGGAGGCGGAGTCACCTAGTGCAG  43500 fluorescence intensity (a.u.)
8. GTTTTGTGATTTGGTACATGTGGTAGCATTCACCAAATGTCGGAGTCACCTAGTGCAG  39600 fluorescence intensity (a.u.)
9. CTCCGTTGTGCTCTGTCTCTCTACCGCCACCATCCACTGCCGGAGTCACCTAGTGCAG  39200 fluorescence intensity (a.u.)
10. AGACACAGCACACCCACTCACTCTGCTCACTCTCCCATACCGGAGTCACCTAGTGCAG  39100 fluorescence intensity (a.u.)
11. GCCGTGGGAATGGCTGAGGATTAGTGCGCCACGTCAGCAACGGAGTCACCTAGTGCAG  37300 fluorescence intensity (a.u.)
12. TCGTCGCCCACTGCCACCGCTGACGTCACCGCACTCTCGCCGGAGTCACCTAGTGCAG  30500 fluorescence intensity (a.u.)
13. TGTGGTGGCTGAGTCATCGTGGGATCCACGTGGGCCCCACCGGAGTCACCTAGTGCAG  24700 fluorescence intensity (a.u.)
14. TTCTATAGAAGCTTTCTCTCTTAAAACTCTACCAAAATTTCGGAGTCACCTAGTGCAG  24000 fluorescence intensity (a.u.)
15. CAGCCGGGCCCACGTGTCAGTGAGTGCGTGACGCGTCAGCCGGAGTCACCTAGTGCAG  15200 fluorescence intensity (a.u.)
16. TTTCTCCACGTCAGCGAAACCACCTATATATATACTGCCACGGAGTCACCTAGTGCAG  14300 fluorescence intensity (a.u.)
17. TTGTCGCAGGTTGCTGACTGTTCCTCGAGGGAGTTCTCGGCGGAGTCACCTAGTGCAG  6980 fluorescence intensity (a.u.)
18. TCCTCCCATCTCTCTCTCTTTTGCCCACACTCTTTTCACACGGAGTCACCTAGTGCAG  5660 fluorescence intensity (a.u.)
19. CTCTTGACCAGCCGAGCGCACCGTCATCAGGCTACATCTCCGGAGTCACCTAGTGCAG  5290 fluorescence intensity (a.u.)
20. CTTCAGTTATGTTAATTACATGTCATTTGTTTTGTTACAACGGAGTCACCTAGTGCAG  4920 fluorescence intensity (a.u.)
21. CCCTGCTCTGCCACGCCCGCCACCGTCTGCCGGCCTCTACCGGAGTCACCTAGTGCAG  4730 fluorescence intensity (a.u.)
22. TCTACTCCTAAATCCACATCATCTTTAGCAAAAGCAACAACGGAGTCACCTAGTGCAG  4670 fluorescence intensity (a.u.)
23. GCCTCTCCTTGCTTGCGTGCTCACTGTCGCTGACTGCTCTCGGAGTCACCTAGTGCAG  4650 fluorescence intensity (a.u.)
24. TGCACCTAGGTGTACATGTCATTGTGTGTTTGTGGTTGGTCGGAGTCACCTAGTGCAG  4630 fluorescence intensity (a.u.)
25. TCTTTTGGTGGTTTCAGAAGCGGTTTTATCCTACGTGACACGGAGTCACCTAGTGCAG  4530 fluorescence intensity (a.u.)
26. TTTTGACCCGGTTTTAGCCTACGTGACGGCTAAGTCAGCGCGGAGTCACCTAGTGCAG  4480 fluorescence intensity (a.u.)
27. TTAAATGCACCCCTACTCAACCCCTCAATCGACGTGTTGGCGGAGTCACCTAGTGCAG  4180 fluorescence intensity (a.u.)
28. GGGGAAGGAGAAGAGGAAGGAGAGGGGAGGAGGAGGAGGGCGGAGTCACCTAGTGCAG  3770 fluorescence intensity (a.u.)
29. AGTATTTTAAATCATATACAAGTACGTCACATCATCACTCCGGAGTCACCTAGTGCAG  3720 fluorescence intensity (a.u.)
30. CAAGGAAGAATATGCCACCTCCACGGAGGCCGGCGGCGGCCGGAGTCACCTAGTGCAG  3710 fluorescence intensity (a.u.)
31. TGACACCGTCGCCACCTCGCCACCCATCCATTTCCATTGCCGGAGTCACCTAGTGCAG  3650 fluorescence intensity (a.u.)
32. CAGCTACAGGACGGCAGTACCCAGTACACGCACGCGTACCCGGAGTCACCTAGTGCAG  3640 fluorescence intensity (a.u.)
33. CTCCACACAGACACACATCCCACCCCACCCACATACACACCGGAGTCACCTAGTGCAG  3610 fluorescence intensity (a.u.)
34. GCCGCCGCTGTCGCCATCCACGCTCCGAGCGCCACTGCCACGGAGTCACCTAGTGCAG  3490 fluorescence intensity (a.u.)
35. AAGGTGAGGTTGGTCAACATTTGTCATCAAATTTTGATCACGGAGTCACCTAGTGCAG  3400 fluorescence intensity (a.u.)
36. TGGATATACATATGCCATGTCGATTTTGTGCCGAAGTGGACGGAGTCACCTAGTGCAG  3330 fluorescence intensity (a.u.)
37. CCCTCTCCACATTCTCTTCCACCTGTGTTCCCCTTTTCTTCGGAGTCACCTAGTGCAG  3320 fluorescence intensity (a.u.)
38. TGTGGTTGGTGTCGATTTGGAATGGGGTGAAATGGACTGGCGGAGTCACCTAGTGCAG  3260 fluorescence intensity (a.u.)
39. CTATGCCTTGTCAACATTCAACCCCTCCAATAGACTTTGTCGGAGTCACCTAGTGCAG  3210 fluorescence intensity (a.u.)
40. TCCAGTTTCGCGTAGCTGCGTGACAGTTCAATTGAACTCTCGGAGTCACCTAGTGCAG  3200 fluorescence intensity (a.u.)
41. TGCACGCTGCGGCGTACGTCGCGTGCGCACACGGGAATTTCGGAGTCACCTAGTGCAG  3190 fluorescence intensity (a.u.)
42. CATTTGTTTTATTTTAGCATTTGTCACTTACATGTGGGACCGGAGTCACCTAGTGCAG  3180 fluorescence intensity (a.u.)
43. AACTCTCCAGTCTCCACCCACCTCACTCCACAGTCCACACCGGAGTCACCTAGTGCAG  3150 fluorescence intensity (a.u.)

From paper PMC7819943, “Rice protein-binding microarrays: a tool to detect cis-acting elements near promoter regions in rice”
